Here are results for 13 compounds from PubChem BioAssay (NCATS).

“And” between values parts separate entries of the source, which are not always exact repeats. Equal entries are not always repeated. Unmarked numbers belong to inactive results. Inconclusive results are not listed. Some compounds were tested as several samples or in several runs, with calls that do not always agree. The source made the active and inactive calls. Unless noted, the call rests on the fitted dose curve; in most records, active means well fitted curve in either direction with a large enough effect (not every such curve was filed as active); inconclusive means small, poorly fitted or top-dose-only effect, or another doubt; inactive means flat fitted curve, though single readings scatter.

The nature of experiment [1]: AP1 Signaling Pathway (AID 357).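 Further: ME-180 reporter cells stimulated with EGF at its EC50 level; on the % scale 0 is the no-effect control and ±100 the full control effect.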 A digest of the protocol: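 First, ME-180 AP-1-bla cells were cultured overnight at 37 °C in low-serum Opti-MEM. Next, titrated compounds with EC50 EGF were incubated 5 hours. Finally, CCF4 was added for 2.5 hours and the 460/530 nm ratio recorded.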
Experiment [2] addresses Cytochrome P450 1A2 (Homo sapiens) (UniProt P05177). Nature of the experiment: p450-cyp1a2 (AID 410; calls by dose curve; further: potency means the concentration at half of the fitted maximal effect;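 on activity change, negative = inhibition: -100% = full effect of reference inhibitor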). In short, it runs like this: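 Inhibition was calculated relative to 57 uM furafylline (full inhibition). The reaction used human CYP1A2 at 20nM with Luciferin-ME at its Km, 100uM, driven by an NADPH-regenerating system for 60 min at room temperature.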
Experiment [3] is described as follows: NFAT Signaling Pathway (AID 444).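 Further: carbachol stimulus at about its EC50 of 1 µM final; on the % scale 0 is the no-effect control and ±100 the full control effect.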 The following applies: Jurkat NFAT-bla M1, carbachol, beta-lactamase ratio, 5 h; at 38 µM (top of the series) unless noted. A digest of the protocol:
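Jurkat cells carrying an NFAT-driven β-lactamase reporter and co-transfected muscarinic M1 receptor were treated with compound plus carbachol (1 uM final, an EC50 level) for 5 h at 37 °C. CCF4 loading followed for 1 h at RT; 460/530 nm ratio gave %activity.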

Experiment [4] is described as follows: Stat Signaling Pathway (AID 446).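 Further: ME-180 cervical cancer cells given 40 pM IL-6 alongside compound; SIE-controlled beta-lactamase reporter measured as 460/530 nm FRET emission ratio; on the % scale 0 is the no-effect control and ±100 the full control effect.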 The following applies: ME-180 SIE beta-lactamase reporter, IL-6 stimulated, 5 h; at 38 µM (top of the series) unless noted. In short, it runs like this: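 Reporter line: ME-180 cervical carcinoma, SIE-beta-lactamase. Treatment: compound with 40 pM IL-6, 5 hrs, 37 C, in low-serum OPTI-MEM with 10 mM HEPES pH 7.3. Detection: 460/530 nm fluorescence.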

Experiment [5] concerns the target Glucocorticoid receptor (Homo sapiens) (UniProt P04150). Put plainly: GR-GFP Redistribution (AID 450;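 active means compounds whose dose series gives a full or clear partial fitted curve of increased nuclear translocation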; further: potency means the concentration at half of the fitted maximal effect). Particulars: U2OS GR-GFP nuclear translocation, laser cytometry, 2 h.
Experiment [6] has the same target. Nature of the experiment: GR-EFC Redistribution (AID 451; calls by dose curve; further: potency means the concentration at half of the fitted maximal effect). The following applies: CHO-K1 GR-EFC translocation, beta-gal luminescence, 2 h. In short, it runs like this:
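CHO-K1 cells stably expressing nuclear-localized β-gal enzyme acceptor and GR fused C-terminally to the enzyme donor fragment; ligand-driven nuclear translocation restores β-gal by complementation. Compounds titrated up to 46 uM final, 2 h at 37 °C; luminescence read.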

Experiment [7] has as its target Lysosomal acid glucosylceramidase (Homo sapiens) (UniProt P04062). Nature of the experiment: Glucocerebrosidase-p2 (AID 348; in the data active means potency below about 10 µM; further: potency means the concentration at half of the fitted maximal effect). The following applies: purified GBA, blue fluorogenic substrate, 40 min. A digest of the protocol:
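Compounds titrated from 0.6 nM upwards against 0.2 nM enzyme in pH 5.9 citric acid/KH2PO4, taurocholate, tween-20; blue fluorogenic substrate 80 uM, 40 min room temperature, stopped and read Ex 365/Em 440 for AC50.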

A short description of experiment [8]: Cell Viability - BJ (AID 421; calls by dose curve;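 further: potency means the concentration at half of the fitted maximal effect; cells exposed to compound for 40 hours at 37 °C before readout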). Particulars: BJ fibroblast viability, qHTS. In short, it runs like this: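 Cytotoxicity as drop in intracellular ATP (CellTiter-Glo, 20 min RT) after 40 hr compound exposure of BJ fibroblasts at 37 °C. Titrations scaled between DMSO and 100 uM tamoxifen, Hill-fitted for AC50.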
Experiment [9] is described as follows: Cell Viability - Hek293 (AID 427;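 active means compounds whose dose-response curve shows a full or clear partial loss of cell viability, called from curve shape rather than a numeric limit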;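 further: potency means the concentration at half of the fitted maximal effect; cells exposed to compound for 40 hours at 37 °C before reading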). Particulars: qHTS. In short, it runs like this:
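Luminescent ATP content (CellTiter-Glo, 20 min at room temperature) was measured after a 40 hr, 37 °C compound exposure of HEK293 cells. AC50 values came from Hill-equation fits of qHTS concentration-response data normalized to DMSO and 100 uM tamoxifen.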
A general note: Quantitative high-throughput screening tests each substance at several concentrations.

A short description of experiment [10]: Cell Viability - HepG2 (AID 433; calls by dose curve;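 further: potency means the concentration at half of the fitted maximal effect; cells exposed to compound for 40 hours; potency for ATP loss meaning cytotoxicity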). Particulars: qHTS. In short, it runs like this:
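ATP luminescence (CellTiter-Glo) after 40 h compound exposure, 37 °C, HepG2, 1500 cells/well, complete medium. Normalized: DMSO = basal, 100 uM tamoxifen = 100% inhibition. AC50 via standard Hill equation.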

Experiment [11] in a line: Cell Viability - MRC5 (AID 434; calls by dose curve;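 further: potency means the concentration at half of the fitted maximal effect; cells exposed to compound for 40 hours at 37 °C; potency reflects cytotoxicity seen as loss of intracellular ATP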). Particulars: MRC5 lung fibroblast viability, qHTS. In short, it runs like this:
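MRC5 normal human lung fibroblasts (1500/well) were treated with compounds for 40 hr at 37 °C in complete medium, and viable cells were measured as intracellular ATP by CellTiter-Glo luminescence. AC50 came from Hill fits, normalized to DMSO and 100 uM tamoxifen.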

Experiment [12] is described as follows: Cell Viability - SK-N-SH (AID 435; calls by dose curve; further: potency means the concentration at half of the fitted maximal effect). The following applies: SK-N-SH neuroblastoma cell viability qHTS. A digest of the protocol:
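CellTiter-Glo ATP luminescence, 20 min RT read; cells pre-plated 5 hr, compound 40 hr at 37 °C, 1500 cells/well, complete medium. Normalized DMSO = 0, 100 uM tamoxifen = 100% inhibition; Hill-fit AC50.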

For experiment [13], the target named is Mitogen-activated protein kinase 10 (Mus musculus) (UniProt Q61831). Put plainly: JNK3 AlphaScreen Assay (AID 530).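 Further: kinase came from lysate of stimulated human HepG2 cells; signal reports phosphorylation of biotinylated GST-cJun 1-79 at Ser73 with 10 µM ATP; on the % scale 0 is the no-effect control and ±100 the full control effect.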 In short, it runs like this: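 JNK3 came from HepG2 lysates pre-activated with IL-1beta and TNF-alpha and phosphorylated biotinylated GST-cJun (1-79) at 10 uM ATP, pH 7.6, room temperature. Compounds were titrated. AlphaScreen signal used anti-phospho-cJun (Ser73) antibody.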

Experiment [14] in a line: Cell Viability - NIH 3T3 (AID 541; active means well fitted curve in the direction sought with a large enough effect; an effect the other way counts as inactive or inconclusive;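 further: cells exposed to compound for 40 hours; plate controls were DMSO alone for no effect and tamoxifen positive control for full effect; nearly all actives have a fitted effect of over 25% in size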). Particulars: NIH 3T3 cell viability, qHTS. In short, it runs like this: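 AC50 values reflect concentration-dependent loss of intracellular ATP in NIH 3T3 cells after 40 hr treatment in complete culture medium, quantified by luciferase-based luminescence.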
Experiment [15] is described as follows: Cell Viability - HUV-EC-C (AID 542; active means well fitted curve in the direction sought with a large enough effect; an effect the other way counts as inactive or inconclusive;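 further: cells exposed to compound for 40 hours; on the % scale 0 is the no-effect control and ±100 the full control effect; nearly all actives have a fitted effect of over 35% in size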). In short, it runs like this: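 Decrease in cellular ATP, quantified by luciferase luminescence, reflects toxicity in normal human vascular endothelial HUV-EC-C cells given compound for 40 hr in complete culture medium. Values are AC50s from concentration-response curves.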
Experiment [16] is described as follows: Cell Viability - H-4-II-E (AID 543; active means well fitted curve in the direction sought with a large enough effect; an effect the other way counts as inactive or inconclusive;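 further: cells exposed to compound for 40 hours; on the % scale 0 is the no-effect control and ±100 the full control effect; nearly all actives have a fitted effect of over 35% in size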). A digest of the protocol:
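Here, cytotoxicity is measured in the rat hepatoma line H-4-II-E as loss of intracellular ATP after 40 hr compound treatment, detected by luciferase luminescence.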

Experiment [17] can be described thus: Cell Viability - SH-SY5Y (AID 544; active means well fitted curve in the direction sought with a large enough effect; an effect the other way counts as inactive or inconclusive;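 further: potency means the concentration at half of the fitted maximal effect; cells exposed to compound for 40 hours; nearly all actives have a fitted effect of over 55% in size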). In short, it runs like this:
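Cytotoxicity is scored as a concentration-dependent fall in intracellular ATP in human SH-SY5Y cells treated 40 hr in complete culture medium. Potency is expressed as AC50 from a Hill equation fit.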

Experiment [18] can be described thus: Cell Viability - Renal Proximal Tubule (AID 545; active means well fitted curve in the direction sought with a large enough effect; an effect the other way counts as inactive or inconclusive;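 further: cells exposed to compound for 40 hours; 0% = DMSO only and -100% = 100 µM tamoxifen; nearly all actives have a fitted effect of over 40% in size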). Particulars: renal proximal tubule cells viability; activity change, negative = cytotoxicity: at 91.7 µM (top of the series). In short, it runs like this:
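Rat kidney proximal tubule cells, freshly isolated; 1000 cells/well, 5 hr settle, compound 40 hr 37 °C. CellTiter-Glo 20 min RT, luminescence read. AC50 by standard Hill fit.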

Experiment [19] can be described thus: Cell Viability - Mesenchymal (AID 546; active means well fitted curve in the direction sought with a large enough effect; an effect the other way counts as inactive or inconclusive;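 further: cells exposed to compound for 40 hours before reading; 0% = DMSO only and -100% = 100 µM tamoxifen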). A digest of the protocol: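 Normal human renal glomerulus-derived kidney mesenchymal cells, 1000 per well in complete medium, were treated with compounds for 40 hr at 37 °C. Viability was read as intracellular ATP by CellTiter-Glo luminescence; AC50 values came from Hill-equation fits of qHTS concentration-response data.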

Cytochrome P450 1A2 (Homo sapiens), sequence (P05177 whole entry, looked up): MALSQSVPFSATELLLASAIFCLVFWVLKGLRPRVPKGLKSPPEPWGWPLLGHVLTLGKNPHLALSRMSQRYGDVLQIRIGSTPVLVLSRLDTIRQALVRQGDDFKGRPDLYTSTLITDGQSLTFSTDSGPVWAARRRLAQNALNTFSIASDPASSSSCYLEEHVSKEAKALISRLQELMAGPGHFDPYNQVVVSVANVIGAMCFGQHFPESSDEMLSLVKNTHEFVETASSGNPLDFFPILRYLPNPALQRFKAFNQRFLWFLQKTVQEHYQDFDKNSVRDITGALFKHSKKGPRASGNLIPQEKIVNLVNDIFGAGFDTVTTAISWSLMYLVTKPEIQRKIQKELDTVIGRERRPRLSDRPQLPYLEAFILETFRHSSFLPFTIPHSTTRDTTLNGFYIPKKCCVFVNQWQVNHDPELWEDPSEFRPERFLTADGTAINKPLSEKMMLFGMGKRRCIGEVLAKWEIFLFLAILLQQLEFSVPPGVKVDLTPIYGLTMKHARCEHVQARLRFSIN
Glucocorticoid receptor (Homo sapiens), sequence (P04150 whole entry, looked up): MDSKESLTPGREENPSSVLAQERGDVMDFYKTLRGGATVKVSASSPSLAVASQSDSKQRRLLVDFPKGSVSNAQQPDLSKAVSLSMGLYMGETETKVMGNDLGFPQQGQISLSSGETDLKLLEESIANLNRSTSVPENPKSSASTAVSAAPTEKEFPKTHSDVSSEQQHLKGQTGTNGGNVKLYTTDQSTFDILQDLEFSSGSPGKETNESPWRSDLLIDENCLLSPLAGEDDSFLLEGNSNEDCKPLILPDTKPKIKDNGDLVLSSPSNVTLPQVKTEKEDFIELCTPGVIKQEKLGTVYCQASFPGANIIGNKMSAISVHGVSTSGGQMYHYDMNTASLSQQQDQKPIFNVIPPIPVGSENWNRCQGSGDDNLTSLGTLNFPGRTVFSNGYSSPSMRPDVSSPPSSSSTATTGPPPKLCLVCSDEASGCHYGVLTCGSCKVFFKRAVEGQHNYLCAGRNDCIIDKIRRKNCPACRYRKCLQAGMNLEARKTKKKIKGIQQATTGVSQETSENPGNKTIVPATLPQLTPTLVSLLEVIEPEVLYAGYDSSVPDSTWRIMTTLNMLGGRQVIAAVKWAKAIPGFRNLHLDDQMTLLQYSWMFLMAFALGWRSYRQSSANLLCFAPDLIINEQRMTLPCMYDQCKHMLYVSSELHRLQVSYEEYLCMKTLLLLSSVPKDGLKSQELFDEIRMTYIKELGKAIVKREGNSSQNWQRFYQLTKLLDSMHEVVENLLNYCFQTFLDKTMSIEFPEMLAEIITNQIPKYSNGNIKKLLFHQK
Lysosomal acid glucosylceramidase (Homo sapiens), sequence (P04062 whole entry, looked up): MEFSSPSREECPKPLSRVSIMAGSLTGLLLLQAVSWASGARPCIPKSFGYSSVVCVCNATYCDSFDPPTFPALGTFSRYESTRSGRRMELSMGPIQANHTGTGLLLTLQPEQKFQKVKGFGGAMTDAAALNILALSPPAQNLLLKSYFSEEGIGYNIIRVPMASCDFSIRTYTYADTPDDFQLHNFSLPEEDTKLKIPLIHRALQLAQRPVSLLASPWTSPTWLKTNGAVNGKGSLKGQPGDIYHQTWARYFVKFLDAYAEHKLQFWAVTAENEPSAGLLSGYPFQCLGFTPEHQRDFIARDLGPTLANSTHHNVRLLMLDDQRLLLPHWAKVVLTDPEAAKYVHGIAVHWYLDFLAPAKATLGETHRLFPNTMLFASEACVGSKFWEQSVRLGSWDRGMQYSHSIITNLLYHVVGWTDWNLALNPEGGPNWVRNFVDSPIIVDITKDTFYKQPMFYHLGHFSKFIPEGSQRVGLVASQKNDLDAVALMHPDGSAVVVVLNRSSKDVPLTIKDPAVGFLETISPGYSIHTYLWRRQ

As for `NNC(=O)c1ccc(O)cc1`, the call in experiment [1] was inactive. Moreover, in [2], the Potency entry was “inactive”. Besides, the activity change, negative = inhibition in [3] is -6.3%. The activity, negative = inhibition in experiment [4] was 13.1%. For the same compound, the Potency in [5] and in experiment [6] was above 46 µM throughout.

In the case of `CC(C)(C)c1cc(O)ccc1O`, the Potency in experiment [7] is above 11.4 µM; in experiment [8], above 92 µM; in [9], above 92 µM; in experiment [10], above 92 µM; in experiment [11] it was above 92 µM; in [12], above 92 µM. The Potency was above 46 µM in experiment [5]; above 9.22 µM in [6]; 10 µM (active) and 12.6 µM (active) in experiment [17]. The activity change, negative = inhibition in experiment [1] was 7.46% [at 7.69 µM]; in [2] it was -8.4% [at 11.4 µM]; in experiment [3] it was -2.58% [at 7.69 µM]. Moreover, the compound was called inactive in [13]. The activity change, negative = cytotoxicity in experiment [14] (activity change, negative = cytotoxicity: at 92.2 µM (top of the series)) was -106% (active); in experiment [14] (at 92.2 µM (top of the series)), -22.3%. Also, the Potency entry in experiment [15], in experiment [16], in experiment [18] and in [19] was “inactive” each time.

In the case of `CN(N=O)c1cc(O)ccc1O`, the compound was classed as inactive in [1]. The values for the Potency in experiment [2] and in [5] were 31.6 µM (active) and above 46 µM, respectively. Also, the activity change, negative = inhibition in [3] is 0.498%.

Regarding `CC(=O)NBr`, the call in experiment [1] and in [13] was inactive. The Potency result in experiment [2] is “inactive”. Further, in [3], the activity change, negative = inhibition was -0.158%. For the same compound, the Potency in [5] is above 46 µM.

With `CN1CCC(c2c[nH]c3ccc(O)cc23)CC1`, the result in experiment [1] and in experiment [13] was inactive. Also, the Potency is 31.6 µM (active) in [2] and above 46 µM in [5]. The activity change, negative = inhibition in [3] was -5.82%.

In the case of `CN1CCc2cccc(Cl)c2CC1`, the result in [1] was inactive. In addition, the Potency result in experiment [2] was “inactive”. For the same compound, the activity change, negative = inhibition in experiment [3] is 3.59%. Moreover, the Potency in [5] was above 46 µM.

For the compound `Clc1cc(I)cc(Cl)c1NC1=NCCN1`, the compound was called inactive in [1]. Moreover, the Potency was 15.8 µM (active) in [2], above 46 µM in experiment [5] and above 46 µM in experiment [6]. The activity change, negative = inhibition in experiment [3] was -4.12%.

For `CC(C)NP(=O)(NC(C)C)OP(=O)(NC(C)C)NC(C)C`, the compound was classed as inactive in experiment [1] and in experiment [13]. Also, the Potency result in experiment [2] was “inactive”. The activity change, negative = inhibition in [3] was -0.786%. In experiment [5], the Potency was above 46 µM.

Take `CN1[C@@H]2CC[C@H]1CC(OC(=O)C1C=Nc3ccccc31)C2` (stereo partly specified): the result in [1] was inactive. For the same compound, in experiment [4], the activity, negative = inhibition is 3.6% [at 17.2 µM].

Consider `NC(=O)CI`, for which the call in experiment [1] and in [13] was inactive. In addition, the Potency in experiment [2] is 31.6 µM (active). In addition, in experiment [3], the activity change, negative = inhibition was 6.62%.

Consider `C[N+]1(C)[C@@H]2CC[C@H]1CC(OC(=O)c1c[nH]c3ccccc13)C2` (stereo partly specified), for which the compound was classed as inactive in experiment [1] and in [13]. In experiment [2], the Potency result was “inactive”. The Potency in [5] is above 46 µM.

Turning to `CCCN(CCC)[C@H]1CCc2c(F)ccc(O)c2C1`, the call in experiment [1] and in [13] was inactive. For the same compound, the Potency in experiment [2] is 12.6 µM (active) and 25.1 µM (active); in [5] it was above 46 µM.

`CCC(=O)O[C@@](Cc1ccccc1)(c1ccccc1)[C@@H](C)CN(C)C`: the compound was classed as inactive in experiment [1] and in experiment [13]. For the same compound, in experiment [2], the Potency entry is “inactive”. Besides, in [3], the activity change, negative = inhibition is -25.8% [at 17.2 µM].
